# Data: PubChem BioAssay AID1159580 (chemical genetic matrix, 2015)
# Among all 5,500 compounds or so, about 2,000 (36%) were called active. Another 18% or so got no clear call; they are omitted. Some of the results follow. Values without a mark were called inactive. No stated cut-off is given here; in the data, active means normalized growth mostly below about 0.91 (no sharp cut-off); inconclusive means no clear call, values can overlap the other calls; inactive means mostly above about 0.92.
# Assay: chemical genetic growth profiling, strain panel (AID 1159580);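 further: tested at 20 µM; growth read once vehicle control cultures reached saturation at 30 °C; 1 = growth at the plate median or of vehicle wells; lower values mean less growth of the strain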
# Settings: S. cerevisiae deletion strains, growth OD
# [1] = locus YAL013W, strain DEP1, hits give low values
# [2] = locus YAL040C, strain CLN3, hits give low values
# [3] = locus YCL061C, strain MRC1 (second series), hits give low values
# [4] = locus YDR363W, strain ESC2, hits give low values
# [5] = locus YER002W, strain NOP16, hits give low values
# [6] = locus YGR229C, strain SMI1, hits give low values
# [7] = locus YMR307W, strain GAS1, hits give low values
# [8] = locus YNL153C, strain GIM3, hits give low values
# [9] = locus YNL175C, strain NOP13, hits give low values
# [10] = locus YNL197C, strain WHI3, hits give low values
# [11] = locus YNL224C, strain SQS1, hits give low values
# [12] = locus YNL322C, strain KRE1, hits give low values
# [13] = locus YOR083W, strain WHI5 (second series), hits give low values
structure (smiles),measurement,setting,value
NC(Cc1cccc(-c2ccccc2CP(=O)(O)O)c1)C(=O)O (stereo not given),normalized growth,[1],0.998
same,normalized growth,[2],1
same,normalized growth,[3],1
same,normalized growth,[4],0.983
same,normalized growth,[5],1.02
same,normalized growth,[6],1.01
same,normalized growth,[7],0.989
same,normalized growth,"locus YNL128W, strain TEP1, hits give low values",0.994
same,normalized growth,[8],1.04
same,normalized growth,[9],0.998
same,normalized growth,[10],0.995
same,normalized growth,[11],1
same,normalized growth,[12],1
same,normalized growth,[13],0.989
same,normalized growth,"locus YPL241C, strain CIN2, hits give low values",1
C[C@H](Cc1ccccc1)Nc1ncnc2c1ncn2[C@@H]1O[C@H](CO)[C@H](O)C1O (stereo not given in full),normalized growth,[1],0.995
same,normalized growth,[2],0.979
same,normalized growth,[3],1.01
same,normalized growth,[4],0.989
same,normalized growth,[5],0.997
same,normalized growth,"locus YGR078C, strain PAC10, hits give low values",1
same,normalized growth,[6],1
same,normalized growth,[7],1
same,normalized growth,[8],1.22
same,normalized growth,[9],0.989
same,normalized growth,[10],0.99
same,normalized growth,[11],1
same,normalized growth,[12],0.996
same,normalized growth,[13],0.988
Cc1c(C(=O)Sc2ccc(F)cc2F)sc2nc(C(F)(F)F)nn12,normalized growth,"locus YAR019C, strain CDC15, hits give low values",0.0973 (active)
same,normalized growth,"locus YBL105C, strain PKC1, hits give low values",0.0839 (active)
same,normalized growth,"locus YBR135W, strain CKS1, hits give low values",0.105 (active)
same,normalized growth,"locus YBR136W, strain MEC1, hits give low values",0.0954 (active)
same,normalized growth,"locus YBR160W, strain CDC28, hits give low values",0.0992 (active)
same,normalized growth,"locus YDL017W, strain CDC7, hits give low values",0.0838 (active)
same,normalized growth,"locus YDL028C, strain MPS1, hits give low values",0.38 (active)
same,normalized growth,"locus YDL101C, strain DUN1, hits give low values",0.0962 (active)
same,normalized growth,"locus YDL108W, strain KIN28, hits give low values",0.105 (active)
same,normalized growth,"locus YDL132W, strain cdc53, hits give low values",0.0969 (active)
same,normalized growth,"locus YDL214C, strain PRR2, hits give low values",0.103 (active)
same,normalized growth,"locus YDR052C, strain DBF4, hits give low values",0.102 (active)
same,normalized growth,"locus YDR054C, strain cdc34, hits give low values",0.0939 (active)
same,normalized growth,"locus YDR226W, strain ADK1, hits give low values",0.105 (active)
same,normalized growth,"locus YDR477W, strain SNF1, hits give low values",0.107 (active)
same,normalized growth,"locus YER123W, strain YCK3, hits give low values",0.111 (active)
same,normalized growth,"locus YER133W, strain GLC7, hits give low values",0.106 (active)
same,normalized growth,"locus YFL009W, strain cdc4, hits give low values",0.102 (active)
same,normalized growth,"locus YFL029C, strain CAK1, hits give low values",0.101 (active)
same,normalized growth,"locus YFR003C, strain YPI1, hits give low values",0.45 (active)
same,normalized growth,"locus YFR019W, strain FAB1, hits give low values",0.107 (active)
same,normalized growth,"locus YFR028C, strain CDC14, hits give low values",0.0976 (active)
same,normalized growth,"locus YGR040W, strain KSS1, hits give low values",0.0958 (active)
same,normalized growth,"locus YGR052W, strain FMP48, hits give low values",0.106 (active)
same,normalized growth,"locus YGR092W, strain DBF2, hits give low values",0.116 (active)
same,normalized growth,"locus YHR030C, strain SLT2, hits give low values",0.103 (active)
same,normalized growth,"locus YHR079C, strain IRE1, hits give low values",0.101 (active)
same,normalized growth,"locus YHR082C, strain KSP1, hits give low values",0.133 (active)
same,normalized growth,"locus YHR205W, strain SCH9, hits give low values",0.000493 (active)
same,normalized growth,"locus YIL147C, strain SLN1, hits give low values",0.488 (active)
same,normalized growth,"locus YJL095W, strain BCK1, hits give low values",0.0913 (active)
same,normalized growth,"locus YJL128C, strain PBS2, hits give low values",0.0913 (active)
same,normalized growth,"locus YJL157C, strain FAR1, hits give low values",0.0866 (active)
same,normalized growth,"locus YJR016C, strain ILV3, hits give low values",0.0901 (active)
same,normalized growth,"locus YJR066W, strain TOR1 (second series), hits give low values",0.0917 (active)
same,normalized growth,"locus YJR066W, strain TOR1, hits give low values",0.122 (active)
same,normalized growth,"locus YKL048C, strain ELM1, hits give low values",0.131 (active)
same,normalized growth,"locus YKL067W, strain YNK1, hits give low values",0.108 (active)
same,normalized growth,"locus YKL101W, strain HSL1, hits give low values",0.0974 (active)
same,normalized growth,"locus YKL193C, strain SDS22, hits give low values",0.101 (active)
same,normalized growth,"locus YKL203C, strain TOR2, hits give low values",0.103 (active)
same,normalized growth,"locus YLR113W, strain HOG1, hits give low values",0.145 (active)
same,normalized growth,"locus YLR133W, strain CKI1, hits give low values",0.0966 (active)
same,normalized growth,"locus YLR403W, strain SFP1, hits give low values",-0.00147 (active)
same,normalized growth,"locus YML070W, strain DAK1, hits give low values",0.103 (active)
same,normalized growth,"locus YMR001C, strain CDC5, hits give low values",0.0979 (active)
same,normalized growth,"locus YMR205C, strain PFK2 (second series), hits give low values",0.101 (active)
same,normalized growth,"locus YMR277W, strain FCP1, hits give low values",0.1 (active)
same,normalized growth,"locus YNL006W, strain LST8, hits give low values",0.0889 (active)
same,normalized growth,"locus YNL020C, strain ARK1, hits give low values",0.0935 (active)
same,normalized growth,"locus YNL161W, strain CBK1, hits give low values",0.0956 (active)
same,normalized growth,"locus YNL183C, strain NPR1, hits give low values",0.104 (active)
same,normalized growth,"locus YNL207W, strain RIO2, hits give low values",0.214 (active)
same,normalized growth,"locus YNL222W, strain SSU72, hits give low values",0.102 (active)
same,normalized growth,"locus YNL307C, strain MCK1 (second series), hits give low values",0.105 (active)
same,normalized growth,"locus YOL078W, strain AVO1, hits give low values",0.101 (active)
same,normalized growth,"locus YOL136C, strain PFK27, hits give low values",0.0958 (active)
same,normalized growth,"locus YOR061W, strain CKA2, hits give low values",0.12 (active)
same,normalized growth,"locus YOR119C, strain RIO1, hits give low values",0.116 (active)
same,normalized growth,"locus YOR231W, strain MKK1, hits give low values",0.103 (active)
same,normalized growth,"locus YOR329C, strain SCD5, hits give low values",0.0884 (active)
same,normalized growth,"locus YPL031C, strain PHO85, hits give low values",0.0971 (active)
same,normalized growth,"locus YPL153C, strain RAD53, hits give low values",0.102 (active)
same,normalized growth,"locus YPL204W, strain HRR25, hits give low values",0.111 (active)
same,normalized growth,"locus YPL209C, strain IPL1, hits give low values",0.0875 (active)
same,normalized growth,"locus YPL256C, strain CLN2, hits give low values",0.124 (active)
same,normalized growth,"locus YPR025C, strain CCL1, hits give low values",0.0998 (active)
same,normalized growth,"locus YPR106W, strain ISR1, hits give low values",0.109 (active)
same,normalized growth,"locus YPR111W, strain DBF20, hits give low values",0.169 (active)
same,normalized growth,"strain NNK1, hits give low values",0.105 (active)
same,normalized growth,"strain TSCII, hits give low values",0.104 (active)
